Results: PubChem BioAssay AID2221 (Broad Institute, 2009)
The whole screen tested about 290,000 compounds, of which about 2,200 (0.76%) were called active. For the sample, actives were picked, then their nearest neighbours and some compounds at random. A number with no mark means an inactive call. Rule as the data show it: active = inhibition above about 30%; inconclusive = no clear call, values can overlap the other calls; inactive = below that.

The compounds below were run against Protein RecA (Mycobacterium tuberculosis (strain ATCC 25618 / H37Rv)) (UniProt P9WHJ3) (assay: Mtb RecA intein splicing inhibitors, primary screen, biochemical, fluorescence, HTS (AID 2221;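 also: 0% = vehicle wells and 100% = reference inhibitor control wells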)). Details: cell-free RecA intein splicing, active compounds read high, concentration not given here.
Chain of Protein RecA (Mycobacterium tuberculosis (strain ATCC 25618 / H37Rv)) (P9WHJ3 whole entry, looked up): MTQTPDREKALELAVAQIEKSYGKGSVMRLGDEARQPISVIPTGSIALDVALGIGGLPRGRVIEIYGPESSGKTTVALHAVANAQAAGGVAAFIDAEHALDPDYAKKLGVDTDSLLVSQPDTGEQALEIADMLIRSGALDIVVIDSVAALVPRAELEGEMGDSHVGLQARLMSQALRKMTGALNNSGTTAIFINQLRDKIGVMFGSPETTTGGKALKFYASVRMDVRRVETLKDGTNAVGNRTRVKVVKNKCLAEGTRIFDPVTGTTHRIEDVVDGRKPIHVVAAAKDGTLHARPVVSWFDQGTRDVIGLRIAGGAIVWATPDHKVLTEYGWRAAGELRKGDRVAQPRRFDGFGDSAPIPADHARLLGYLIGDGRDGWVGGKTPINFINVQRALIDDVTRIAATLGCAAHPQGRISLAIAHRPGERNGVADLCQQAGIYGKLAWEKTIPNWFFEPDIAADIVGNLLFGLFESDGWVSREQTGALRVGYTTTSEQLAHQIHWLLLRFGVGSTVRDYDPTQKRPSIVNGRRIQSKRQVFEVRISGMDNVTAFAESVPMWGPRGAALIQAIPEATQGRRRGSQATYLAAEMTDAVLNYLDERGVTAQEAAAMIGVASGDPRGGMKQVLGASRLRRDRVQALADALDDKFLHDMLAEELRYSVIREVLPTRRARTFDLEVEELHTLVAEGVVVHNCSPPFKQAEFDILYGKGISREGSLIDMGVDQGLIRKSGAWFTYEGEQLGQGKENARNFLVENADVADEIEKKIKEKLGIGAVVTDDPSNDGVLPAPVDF

| SMILES | inhibition |
| --- | --- |
| CC1(C)CC(=O)C(N=Nc2ccc(S(=O)(=O)N3CCCCCC3)cc2)=C(O)C1 | -0.925% |
| NCCCC[C@@H]1NC(=O)[C@H](CCC(=O)O)NC(=O)c2cc([N+](=O)[O-])cc(I)c2NCC[C@@H](C(N)=O)NC1=O | 0.579% |
| Cc1cc(C=O)c(C)n1-c1ccc(NC2CCCCC2)c([N+](=O)[O-])c1 | 15.3% |
| Cc1ccc(NC(=O)c2cnc(SCC(=O)NCC3CCCO3)n(C)c2=O)cc1 (centres undefined) | 35.1% (active) |
| CC1CC(C)(C)CC2(C1)NC(=O)N(CC(=O)Nc1nccs1)C2=O (centres undefined) | -1.2% |
| CC(C(=O)c1ccc(-c2ccccc2)cc1)[n+]1cccc(Br)c1 (centres undefined) | 0.227% |
| Cc1oc2cc(Br)c(O)c(Br)c2c1C(=O)c1ccccc1 | 12.7% |
| Cc1cccc(OC(C)C(=O)N2CCc3ccccc3C2)c1 (centres undefined) | 0.662% |
| COc1ccc(N2CC(C(=O)NCCS(=O)(=O)N3CCN(c4ccccc4)CC3)CC2=O)cc1 (centres undefined) | -1.96% |
| CCN1CCN(c2ccc(NC(=O)c3cnccn3)cc2)CC1 | -0.413% |
| CCN1CCC2(CC1)N=C(c1ccc(F)cc1)C(=S)N2C(=O)c1ccc(C)cc1 | 1.27% |
| O=C(O)CSc1c2c(nc3cc(C(=O)Nc4cccc(C(F)(F)F)c4)ccc13)CCCC2 | 45.1% (active) |
| COc1cccc(NC(=O)c2ccc3c(SCC(=O)O)c4c(nc3c2)CCCC4)c1 | 16.6% |
| O=C(CCN1C(=O)[C@@H]2Cc3ccccc3CN2C1=O)NCc1ccccc1 | -0.00645% |
| Cn1c(=O)c2sccc2n(Cc2ccc(Br)cc2)c1=O | 1.32% |
| COc1cccc(Nc2nc(N)c([N+](=O)[O-])c(NCc3ccco3)n2)c1 | 9.57% |
| COc1ccc(NC(=O)/C(Cl)=C(/Cl)S(=O)Cc2ccc(C)cc2)cn1 (centres undefined) | 89% (active) |
| CCN(CC)S(=O)(=O)c1cc([N+](=O)[O-])ccc1NNC(=O)Nc1ccccc1 | 0.713% |
| COc1cc(C(=S)N2CCOCC2)cc(OC)c1OC(=O)c1cc([N+](=O)[O-])cc([N+](=O)[O-])c1 | -0.59% |
| CC(C)[C@H](NC(=O)OCc1ccccc1)C(=O)OCc1ccccc1 | 7.54% |
| CCOc1ccc(NC(=O)c2nc(SCC)ncc2Cl)cc1 | -3.31% |
| Cc1ccccc1C(CC(=O)c1cccs1)C(C#N)C#N (centres undefined) | 63.2% (active) |
| CCOC(=O)C1Cn2c(nc3c(c2=O)C(C)(CC)Cc2ccccc2-3)S1 (centres undefined) | -3.72% |

| SMILES | inhibition |
| --- | --- |
| O=[N+]([O-])c1ccc(N2CCN(c3ccc(F)cc3)CC2)cn1 | 0.617% |
| CC(=O)C1C(c2cccc(Oc3ccccc3)c2)NC(=O)NC1(O)C(F)(F)F (centres undefined) | -2.89% |
| Cc1[nH]c(C)c(S(=O)(=O)N2CCN(c3cccc(C(F)(F)F)c3)CC2)c1C(=O)N1CCCC1 | 0.869% |
| O=C(Nc1ccccc1Cl)/C(Cl)=C(\Cl)S(=O)c1ccccc1 (centres undefined) | 97% (active) |
| O=C(Nc1ccccc1Cl)Nc1cccc2cccnc12 | 6.8% |
| CCN(CC)c1ccc2oc(=O)c(C)nc2c1 | 30.2% (active) |
| CCC(=C/c1sc2ccc3ccccc3c2[n+]1C)/C=C1\Sc2ccc3ccccc3c2N1C | -0.0609% |
| CC/C(=N\NC(=O)c1c(C)nc2ccccn12)c1ccc(Cl)cc1 | -3.74% |
| COc1cccc(/C=N/Nc2cc(C)nc(-c3ccccc3O)n2)c1O | 38.8% (active) |
| O=C(Oc1cccc(O)c1)C1CCCCC1 | -20.9% |
| Cc1nn(-c2ccccc2)c2c1C(c1ccc(F)cc1)C(C#N)=C(N)O2 (centres undefined) | 43.3% (active) |
| N=C1/C(=C/c2cccn2-c2cccc([N+](=O)[O-])c2)C(=O)N=C2SC=CN12 | -0.963% |
| O=C(CSC1=NCCS1)Nc1nc(-c2ccccc2)cs1 | 37.4% (active) |
| O=C(Nc1ccc(F)cc1)C(=O)c1cn(CC(=O)N2CCOCC2)c2ccccc12 | -4.57% |
| Cc1nn(Cc2ccccc2)c(C)c1NS(=O)(=O)c1ccccc1 | 1.17% |
| CC(C)c1ccc(N(C(=O)c2ccco2)C(C(=O)NC2CCCC2)c2cccnc2)cc1 (centres undefined) | 2.58% |
| Cc1cccc(NC(=O)c2nc[nH]c2C(=O)NCC(=O)OCc2ccccc2)c1 | -3.32% |
| O=C(CCl)Nc1cccc(CP(=O)(c2ccccc2)c2ccccc2)c1 | 35.8% (active) |
| CSc1ncc(Cl)c(C(=O)Nc2cc(C)ccc2C)n1 | -0.95% |
| O=C(c1ccc(Cl)cc1)n1cnc2ccccc21 | 48.8% (active) |
| Cc1cc(/C=C2/SC(=O)N(CC(=O)OC(C)C)C2=O)c(C)n1C | -2.4% |
| COc1ccc(OC)c(/C(C)=N\NC(=O)c2cc3cc(Cl)ccc3n2C)c1 | 9.04% |
| Cc1ccc(Sc2cc(N3CCOCC3)nc(-c3ccccc3)n2)cc1 | -0.766% |

| SMILES | inhibition |
| --- | --- |
| O=C(NCCCn1ccnc1)c1cc2c(s1)CCCC2 | 1.03% |
| COc1ccc(S(=O)(=O)/N=C2\C=C(NS(=O)(=O)c3ccccc3)C(=O)c3ccccc32)cc1 | 36.2% (active) |
| O=C(CCl)N(Cc1cccc([N+](=O)[O-])c1)c1cccc(Cl)c1 | 88.1% (active) |
| CCOc1c(Br)cc(/C=C2\C(=O)N(CCC#N)N=C2C)cc1OC | 89.5% (active) |
| CC(=O)c1c(N2CCN(c3ccc(F)cc3)CC2)nc(=S)n(-c2ccccc2)c1C | -0.168% |
| CCCc1nnc(NC(=O)CCC(=O)NC2CC2)s1 | -1.59% |
| COc1ccc(CNC(=O)CN(c2ccc(OC)c(Cl)c2)S(=O)(=O)c2ccc(C)cc2)cc1 | -0.316% |
| O=C(Nc1ncccc1O)c1ccc(S(=O)(=O)N2CCCCCC2)cc1 | -0.935% |
| Cc1nn(Cc2ccccc2)c2c1C(c1ccccc1)C(C#N)=C(N)O2 (centres undefined) | 66.3% (active) |
| CSc1ccccc1NC(=O)C(C)N1C(=O)c2ccccc2S1(=O)=O (centres undefined) | 1.38% |
| COc1ccc(Nc2ncc(F)c(N3CCOCC3)n2)cc1 | -0.77% |
| CN(c1ccccc1)c1ccc([N+](=O)[O-])c2nonc12 | 63.5% (active) |
| O=C(O)c1cccc(N2C(=O)Nc3ccccc3N2O)c1 | -5.4% |
| CN(C)c1ccc(C=C2C(=O)OC3(CCCC3)OC2=O)cc1 | -3.67% |
| COc1cccc(N2C(=O)CN(Cc3ccccc3)C2=S)c1 | 0.665% |
| Cc1ccc(Nc2nc(CSc3nnc(-c4ccncc4)n3-c3ccccc3C)cs2)cc1 | 16.7% |
| Cc1nc(CNS(=O)(=O)c2cc([N+](=O)[O-])ccc2C)cs1 | -3.48% |
| COc1ccc(C(=O)NNC(=S)NC(=O)c2ccccc2)cc1 | 7.5% |
| COc1ccc(-c2ccc(Nc3ccc(S(=O)(=O)N4CCCC4)cc3)nn2)cc1OC | -1.08% |
| COc1cccc(CCNC(=O)c2cccc(NC(=O)C3=C(C)OCCS3)c2)c1 | -0.654% |
| COC(=O)c1nc(NC(=O)c2ccc(F)cc2)n[nH]1 | 22.9% |
| CC(NC(=O)c1ccco1)c1ccc2c(c1)OCO2 (centres undefined) | -3.46% |
| COc1cc(C(F)(F)F)nc2c(Br)c(C(C)(C)C)nn12 | 0.549% |

| SMILES | inhibition |
| --- | --- |
| Cc1nnc(NC(=O)CCCOc2ccccc2)s1 | -1.92% |
| COc1ccc(C(=O)c2c(C)oc3cc([N+](=O)[O-])c(O)c([N+](=O)[O-])c23)cc1 | 8.62% |
| CCN1CCN(C(c2cccnc2)c2cc(Cl)c3cccnc3c2O)CC1 (centres undefined) | 70% (active) |
| Cc1ccc(NC(=O)CSc2nnc(CNC(=O)c3ccccc3F)o2)cc1 | -1.52% |
| Cc1ccc(SCC2=NNC(=O)C2)cc1 | 87.8% (active) |
| O=C1CC(c2ccccc2)=NN1c1ccc([N+](=O)[O-])cc1 | 54.9% (active) |
| CC(=O)Nc1cccc(NC(=O)CSc2nccn2Cc2ccc(F)cc2)c1 | -1.4% |
| CCN=c1sc(C(=O)Nc2ccccc2)c(C)n1CC | -1.39% |
| C=CCOc1c(Br)cc(/C=N\n2nnnc2N)cc1OC | 1.44% |
| CC(=O)O[C@]1(C(C)=O)CC[C@H]2[C@@H]3C=C(C)C4=CC(=O)CC[C@]4(C)[C@H]3CC[C@@]21C | 11% |
| CCCNC(=O)OC[C@H]1O[C@H](CCO/N=C/[C@@H](NS(=O)(=O)c2ccc(C)cc2)[C@H](C)/C=C/CC(=O)OC)C=C[C@@H]1Oc1ccc(OC)cc1 | 4.43% |
| Oc1ccc(/C=N/NC2=NCCCCC2)c(O)c1 | -9.19% |
| C[C@H](NC(=O)C1CCN(S(=O)(=O)c2ccccc2)CC1)C(=O)NCc1ccccc1 | 1.64% |
| Cc1ccc(S(=O)(=O)CC(=O)Nc2nnc(C)s2)cc1 | -0.704% |
| Cc1ccc(SCCSc2ncccn2)cc1 | -1.76% |
| Cc1[nH]c2ccccc2c1C(=O)CN1CCCC(C)C1 (centres undefined) | -2.48% |
| CC(=O)Nc1ccc(N2C(=O)CC(Sc3nccc(C)n3)C2=O)cc1 (centres undefined) | -1.08% |
| Cc1nn(C(C)(C)C)c(OC(=O)CC(C)C)c1S(=O)(=O)c1ccccc1 | 8.28% |
| CNC(=O)COC(=O)c1cc(-c2ccc(OC)cc2)nc2ccccc12 | -2.37% |
| CC(=O)n1c(C=Nc2ccccc2)c(O)c2ccccc21 | -25.1% |
